Each structure is given as a SMILES string. The whole screen tested about 330,000 compounds, of which about 900 (0.27%) were called active.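 How the source made its calls: active means inhibition above the campaign's mean inhibition across all tested compounds plus 3 SD (cut at about 9.9% in these data); inactive means the rest.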 Only a selection was taken, and actives are over-represented in it overall.

This is an account of results in PubChem BioAssay AID449728 (The Scripps Research Institute Molecular Screening Center, 2010).

The experiment can be described thus: E. coli V3065 growth inhibition, primary screen, counter-screen for AddAB inhibitor project, absorbance, OD600 (AID 449728).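 Further: uninfected addAB+ strain grown without phage in ampicillin broth; 0% = DMSO wells and 100% = ciprofloxacin 0.95 µg/ml wells.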 As to conditions: 18 h, at 11.9 µM, stronger effect = higher value. Background: Counterscreens check selectivity or assay interference.
One may read the inhibition as the change of the read-out against control, counted positive when it falls. Consider `O=C1c2ccccc2C(=O)C1c1ccccc1F`, for which the inhibition was 1.08% (inactive).

As for `CCOCCCn1c(NN)nc2ccccc2c1=O`, the inhibition was 2.87% (inactive).

On to `Cc1ccc(OC(=O)c2ccccc2C(=O)OCC(F)(F)C(F)F)cc1`, for which the inhibition was 0.25% (inactive).

`COc1cccc(-c2sc3ccc(OC)cc3c2-c2ccc(OCCN3CCCCC3)cc2)c1`: the inhibition was -0.53% (inactive).

Turning to `COc1ccc([C@H]2CC(=O)C=C(/C=C/c3ccccc3)C2)cc1`, the inhibition is -0.71% (inactive).

Regarding `CC(C)C(C(=O)NCc1ccco1)N(CC1CCCO1)C(=O)CNS(=O)(=O)c1ccc(F)cc1` (centres undefined), the inhibition was 0.85% (inactive).

Take `COc1ccc(CCNC(=O)/C(C#N)=C2\N=C(NC(=O)c3cccs3)c3ccccc32)cc1`: the inhibition is -0.34% (inactive).

Consider `COC(=O)c1ccc(COC(=O)c2cnccn2)cc1`, for which the inhibition was -0.61% (inactive).

On to `N#Cc1c(-c2ccc(F)cc2)cc(C2CC2)nc1SCC(=O)c1cccs1`, for which the inhibition is -0.26% (inactive).

With `CCCCC(=O)Nc1nnc(S(=O)(=O)N(C)Cc2ccco2)s1`, the inhibition was 1.69% (inactive).

Turning to `CSc1cc(C)[nH]c(=O)n1`, the inhibition is -2.18% (inactive).

Consider `COc1ccc(C)cc1NC(=O)c1[nH]c(C)c(C(C)=O)c1C`, for which the inhibition was -0.41% (inactive).

For `O=C1CN(C(=O)COC(=O)C2CC(=O)N(Cc3ccco3)C2)c2ccccc2N1` (centres undefined), the inhibition is -0.37% (inactive).

As for `COC(=O)N/N=C/c1cn(CCCOc2ccc(C)cc2)c2ccccc12`, the inhibition is -2.32% (inactive).

In the case of `CC(C)(C)N(Cc1ccccc1)C(=O)COC(=O)CCc1c[nH]c2ccccc12`, the inhibition was -1.13% (inactive).

With `CC1CCCC(NC(=O)c2cc(S(=O)(=O)N3CCCCC3)ccc2Cl)C1C` (centres undefined), the inhibition was -1.24% (inactive).

As to `COC(=O)c1oc2ccc(Br)cc2c1NC(C)=O`, the inhibition is 1.03% (inactive).

For `COc1cc(C(=O)NC(=S)NCc2ccco2)cc(OC)c1OC`, the inhibition was 14.7% (active).

For `O=C(NNC(=O)c1cc(S(=O)(=O)N2CCCCC2)ccc1Cl)c1ccccc1O`, the inhibition was 10.3% (active).

`CC1CC(C)CN(CCC(=O)Nc2ccc3c(c2)CCC3)C1` (centres undefined): the inhibition is 1.48% (inactive).

In the case of `COc1ccc(OCc2nnc3n2N=C(c2ccccc2)C(CC(=O)O)S3)cc1` (centres undefined), the inhibition was -0.43% (inactive).

Consider `C=CCn1c(=O)c(C(=O)NCc2ccc3c(c2)OCO3)c(O)c2ccccc21`, for which the inhibition is 13.5% (active).

Regarding `Cc1nnc(SCC2=C(C(=O)O)N3C(=O)C(NC(=O)Cn4nc(C)c(Cl)c4C)C3SC2)s1` (centres undefined), the inhibition was 1.18% (inactive).

In the case of `C#CCSc1nnc(-c2sc3ccccc3c2Cl)o1`, the inhibition is 2.18% (inactive).

`CCN(CC)c1ccc(NC(=O)CN2CCN(c3ccccn3)CC2)cc1`: the inhibition was 10.5% (active).

On to `CCn1cc(C(=O)NCCC(=O)NCCO)c(=O)c2cc3c(cc21)OCO3`, for which the inhibition is 1.2% (inactive).

As to `COc1cc(Cl)c(C)cc1NC(=O)COC(=O)c1cc(SC)ccc1Cl`, the inhibition was -0.93% (inactive).

Turning to `Cc1onc(NC(=O)c2ccc([N+](=O)[O-])o2)c1Br`, the inhibition is 6.74% (inactive).

For `C/C(CC(C)C)=N\Oc1nc(C)cc(C)n1`, the inhibition was 0.81% (inactive).

In the case of `CS(=O)(=O)N(CC(=O)Nc1ccc(Cl)c(Cl)c1)C1CCCCC1`, the inhibition was 0.42% (inactive).

Regarding `COC(=O)c1ccc(COC(=O)CNC(=O)c2cccc(OC)c2)o1`, the inhibition was -0.35% (inactive).

For `Oc1ccc2ccccc2c1N=Nc1nccs1`, the inhibition is 13.9% (active).

As to `CCOc1ccccc1NC(=O)Cc1cccs1`, the inhibition was 1.04% (inactive).

Regarding `COc1ccc(S(=O)(=O)N2CCOCC2)cc1NC(=O)CSc1ncnc2ccccc12`, the inhibition is -2.21% (inactive).

For the molecule `O=C1CN(C(=O)COC(=O)c2cnc(Cl)c(Cl)c2)c2ccccc2N1`, the inhibition is 1.7% (inactive).

Take `C/C(=C/C(=O)N1CCN(C)CC1)C(=O)O`: the inhibition was 0.17% (inactive).

Take `O=C(Cc1c(F)cccc1Cl)Nc1ncc([N+](=O)[O-])s1`: the inhibition was 7.15% (inactive).

In the case of `Brc1ccc(/C=N/N2CCN(C3c4ccccc4-c4ccccc43)CC2)s1`, the inhibition was 0.91% (inactive).

In the case of `COc1ccc(NC(=O)c2ccccc2[N+](=O)[O-])cc1OC`, the inhibition is -1.73% (inactive).

As to `CONC(=O)c1cc(OCC(F)(F)F)ccc1OCC(F)(F)F`, the inhibition was -0.41% (inactive).

Consider `CCCCNC(=O)c1cn(CC)c2cc(N3CCN(C(=O)c4ccco4)CC3)c(F)cc2c1=O`, for which the inhibition is 5.88% (inactive).

With `COC(=O)c1c(NC(=O)COC(=O)[C@@H](NS(=O)(=O)c2ccccc2)C(C)C)sc2c1CCC2`, the inhibition was -2.57% (inactive).

Turning to `CCCc1nc(SCC(=O)N2CCCC2)c2c(=O)n(C)c(=O)n(C)c2n1`, the inhibition was 0.51% (inactive).

As for `CCn1cc(C(=O)NCCO)c(=O)c2cc(F)c(N3CCN(C)CC3)cc21`, the inhibition is 97.8% (active).

`O=C(NNC(=O)C1CCCC1)c1ccc(F)cc1`: the inhibition was -1.97% (inactive).

`O=C(Nc1ccc(Br)cn1)c1ccc([N+](=O)[O-])cc1Cl`: the inhibition is 2.77% (inactive).

`CCCc1nnc(SCC(=O)Nc2ccc(C(=O)OCC)cc2)o1`: the inhibition was -1.1% (inactive).

On to `O=C(Oc1ccc([N+](=O)[O-])cc1)c1ccc2ccccc2n1`, for which the inhibition is 0.89% (inactive).

For the molecule `CC(=O)NN1C(=O)c2ccccc2NC1c1ccccc1` (centres undefined), the inhibition is 0.86% (inactive).

Take `CC(=O)c1c(Nc2ccccc2)sc(C(=O)c2ccccc2)c1C`: the inhibition is 1.73% (inactive).

As for `Oc1cccc(/C=N/Nc2ccc(Cl)nn2)c1O`, the inhibition is 19.4% (active).

Take `Cc1cc(C)cc(C(=O)NC2C(=O)N3C(C(=O)O)=C(CSc4nnc(C)s4)CSC23)c1` (centres undefined): the inhibition was -0.85% (inactive).

As for `O=S(=O)(c1ccc(Br)cc1)n1ccc2ccccc21`, the inhibition was 0.82% (inactive).

Turning to `COc1ccc(NC(=O)CCn2ccnc2)c(OC)c1`, the inhibition is -1.17% (inactive).

Take `O=C(O)C(c1ccccc1)N1C(=O)/C(=C\c2ccc(-c3cccc(Cl)c3)o2)SC1=S` (centres undefined): the inhibition is -3.78% (inactive).

Take `CCCCCCCCCCCC(=O)O`: the inhibition was -2.17% (inactive).

In the case of `CCN1/C(=C\c2ccc3ccccc3[n+]2CC)Sc2cc(C)ccc21`, the inhibition is 15% (active).

As for `CC(=O)Nc1ccc(S(=O)(=O)N(CCc2ccccc2)CC(=O)N/N=C/c2ccc(C(=O)O)cc2)cc1`, the inhibition was 2.71% (inactive).

On to `CC(=O)OCCOCn1cnn2c(=O)c(Br)c(C)nc12`, for which the inhibition was -2.04% (inactive).

Turning to `O=C(Cn1cc(C(=O)c2cccs2)c2ccccc21)NCc1cccs1`, the inhibition was 0.18% (inactive).

In the case of `COc1cccc(/C=N/Nc2ncc(C(F)(F)F)cc2Cl)c1O`, the inhibition is 15.6% (active).

Turning to `COc1ccc(-c2ccc(CCC(=O)O)n2NC(=O)c2ccc(C(C)(C)C)cc2)cc1`, the inhibition is 2.02% (inactive).

Regarding `O=C(CC1SC(N2CCCC2)=NC1=O)Nc1ccc(C(=O)NCCc2ccc(F)cc2)cc1` (centres undefined), the inhibition is -1.3% (inactive).

For the molecule `COC(=O)C1=C(C)N(C)C(=O)NC1c1ccc([N+](=O)[O-])o1` (centres undefined), the inhibition was 0.52% (inactive).

As for `O=C1c2ccccc2NC(c2ccc(-c3cccc(Cl)c3)o2)N1O` (centres undefined), the inhibition is 19.2% (active).

For `CN(C)CCCn1c(SCc2ccc(Cl)cc2)nnc1-c1ccncc1`, the inhibition is -1.29% (inactive).

In the case of `C/[N+]([O-])=C\c1ccc([N+](=O)[O-])o1`, the inhibition is 15.4% (active).

In the case of `O=S(=O)(Nc1ccc(-n2cnnn2)cc1)c1ccc(Cl)cc1`, the inhibition was 1.06% (inactive).

For `C=CCNC(=O)c1cc(-c2ccccc2O)on1`, the inhibition is 85.1% (active).

Regarding `CCCCCCn1cc(C(=O)O)c(=O)c2cc(F)c(N3CCCCC3)cc21`, the inhibition is 1.34% (inactive).

In the case of `C=CCNC(=O)c1csc(-c2ccccc2)n1`, the inhibition is -0.67% (inactive).

For the molecule `NC(=O)NCCCC(=O)O`, the inhibition was -0.17% (inactive).

`COc1cc(NS(=O)(=O)c2ccc(NC(=O)c3ccc([N+](=O)[O-])cc3)cc2)ncn1`: the inhibition is 1.53% (inactive).

Consider `CSc1ccccc1NC(=O)C(C)N1C(=O)c2ccccc2S1(=O)=O` (centres undefined), for which the inhibition is -0.94% (inactive).

On to `CCn1cc(/C=C2/SC(=S)NC2=O)c(C)n1`, for which the inhibition was 0% (inactive).

For `CCC1C(=O)NCCN1C(=O)c1ccc2nc(Cc3ccc(OC)cc3)oc2c1` (centres undefined), the inhibition is -0.08% (inactive).

For the molecule `CC1(C)CC2CC(C)(CN2c2ncnc3ccc(Br)cc23)C1` (centres undefined), the inhibition is -0.09% (inactive).

For `C=CC1=C(C(=O)O)N2C(=O)[C@@H](NC(=O)/C(=N/OCC(=O)O)c3csc(N)n3)[C@H]2SC1`, the inhibition was 97.6% (active).

As for `C=CC1=C(C(=O)O)N2C(=O)[C@@H](NC(=O)/C(=N\OCC(=O)O)c3csc(N)n3)[C@H]2SC1`, the inhibition was 97.5% (active).

Take `CCCCCOc1ccc(CSC2=NCCN2)cc1[N+](=O)[O-]`: the inhibition is 0.17% (inactive).

As to `CN1CCN(c2cc3c(cc2F)c(=O)c(C(=O)O)cn3CCF)CC1`, the inhibition was 100% (active).

Regarding `CN(C)[C@@H]1C(=O)C(C(N)=O)=C(O)[C@@]2(O)C(=O)C3=C(O)c4c(O)ccc(Cl)c4[C@@H](O)[C@H]3C[C@@H]12`, the inhibition was 102% (active).

In the case of `CC1CC(C)CN(CCOc2cccc3ccccc23)C1` (centres undefined), the inhibition was 0.17% (inactive).

Turning to `Cc1ccc(NC(=O)C(C)OC(=O)Cc2c[nH]c3ccccc23)cc1S(=O)(=O)N1CCOCC1` (centres undefined), the inhibition was -2.87% (inactive).

As to `CC(=O)NC(=S)Nc1ccc(NC(=S)NC(=O)c2ccc([N+](=O)[O-])cc2)cc1`, the inhibition is -0.16% (inactive).

Take `CN1CCN(C(c2cc3cc4c(cc3[nH]c2=O)OCCO4)c2nnnn2C2CCCC2)CC1` (centres undefined): the inhibition is 0.75% (inactive).

As for `O=C(CNCCO)NC12CC3CC(CC(C3)C1)C2`, the inhibition was -2.56% (inactive).

For the molecule `COc1c(N2CCN(C(=S)Nc3ccccc3F)C(C)C2)c(F)cc2c(=O)c(C(=O)O)cn(C3CC3)c12` (centres undefined), the inhibition was 99% (active).

For the molecule `Cc1nc2ccccc2nc(=O)c1NNc1ccc([N+](=O)[O-])cc1`, the inhibition is -0.37% (inactive).

Consider `COC(=O)N/N=C/c1ccc(-c2ccc(Cl)c(Cl)c2)o1`, for which the inhibition is 0.17% (inactive).

Regarding `COc1ccc2oc(=N)c(C(=O)Nc3ccc(Br)cc3)cc2c1`, the inhibition was -1.46% (inactive).

On to `CCCCN(CC)CCNC(=O)c1[nH]c(C)c(C(C)=O)c1C`, for which the inhibition was -0.92% (inactive).

Regarding `CCCCCC1CC(COc2ccccc2)OC1=O` (centres undefined), the inhibition is -0.64% (inactive).

Regarding `CCCCCCNC(=O)CSc1nccn1Cc1ccccc1`, the inhibition was -3.38% (inactive).
